Where “and” joins values, the source holds several entries; their conditions need not be identical. Equal entries are not always repeated. About 79,000 compounds went through this panel and 15% of them were active in at least one assay; those are over-represented in the sample as a whole. Calls of active or inactive are those of the source. Cut-off read from the data, not from the text of the source: active = growth inhibition above about 70%; inactive = the rest.
Tests used:
[1] = NCI Yeast Anticancer Drug Screen. Data for the rad50 strain (AID 155);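 note: 0% = growth of vehicle-only cultures of the same strain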; details: S. cerevisiae rad50 strain growth inhibition, hits give high values
Procedure, shortened: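 Growth of the mutant yeast was measured after compound exposure and referenced to vehicle-treated cultures.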

[2] = NCI Yeast Anticancer Drug Screen. Data for the mec2-1 strain (AID 157); details: S. cerevisiae mec2-1 strain, hits give high values
Procedure, shortened: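 Vehicle-treated cultures served as reference for growth inhibition of compound-exposed mec2-1 yeast.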

[3] = NCI Yeast Anticancer Drug Screen. Data for the sgs1 mgt1 strain (AID 161);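 note: 0% = growth of cultures given vehicle only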; details: S. cerevisiae sgs1 mgt1 strain, hits give high values
Procedure, shortened: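 Mutant yeast exposed to compound; growth scored against vehicle-only wells.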

[4] = NCI Yeast Anticancer Drug Screen. Data for the cln2 rad14 strain (AID 165);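 note: 0% = growth equal to vehicle treated cultures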; details: S. cerevisiae cln2 rad14 strain, hits give high values
Procedure, shortened: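 Each compound was tested on cln2 rad14 yeast. Inhibition of growth was calculated against vehicle-exposed controls.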

[5] = NCI Yeast Anticancer Drug Screen. Data for the bub3 strain (AID 167); details: S. cerevisiae bub3 mutant strain, hits give high values
Procedure, shortened: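 Whole-cell yeast assay. The mutant strain was incubated with compounds, and growth inhibition was determined by comparison with vehicle-treated cells.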

[6] = NCI Yeast Anticancer Drug Screen. Data for the mlh1 rad18 strain (AID 175); details: S. cerevisiae mlh1 rad18 strain growth inhibition, hits give high values
Procedure, shortened: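 Vehicle-treated cultures served as the reference for growth inhibition in a yeast strain carrying DNA damage repair alterations exposed to each compound.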

[7] = at 5.0 µM (retest, dose inferred, filed as 0.5)
[8] = at 50.0 µM (retest, dose inferred, filed as 5.0)

Measured: growth inhibition

CC1CCS(=O)(=O)CC1.[Cl][Hg][Cl]
active: [1]; [7] 98% | [1]; [8] 99% | [1]; at 50.0 µM 99.6% | [2]; [7] 99% | [2]; [8] 99% | [2]; at 50.0 µM 99.6% | [3]; [7] 99% | [3]; [8] 99% | [3]; at 50.0 µM 99.6% | [4]; [7] 99% | [4]; [8] 99% | [4]; at 50.0 µM 99.3% | [5]; [7] 99% | [5]; [8] 99% | [5]; at 50.0 µM 99.5% | [6]; [7] 99% | [6]; [8] 99% | [6]; at 50.0 µM 99.5%

CCOP(=O)(OCC)/C(C#N)=C/c1cccc(C)c1
inactive: [1]; [7] 4% | [1]; [8] 53% | [2]; [7] -14% | [2]; [8] 28% | [2]; at 50.0 µM 58.3% | [3]; [7] -18% | [3]; [8] 42% | [3]; at 50.0 µM 65.8% | [4]; [7] -17% | [4]; [8] 9% | [4]; at 50.0 µM 35% | [5]; [7] -8% | [5]; [8] 52% | [5]; at 50.0 µM 52.1% | [6]; [7] -37% | [6]; [8] 56% | [6]; at 50.0 µM 66.3%
active: [1]; at 50.0 µM 71.4%

[I][Hg][CH2]C1COCC([CH2][Hg][I])O1 (configuration not stated)
active: [1]; at 50.0 µM 98.7% | [2]; at 50.0 µM 99.5% | [3]; at 50.0 µM 99.2% | [4]; at 50.0 µM 98.2% | [5]; at 50.0 µM 99.5% | [6]; at 50.0 µM 99.2%
inactive: [1]; [7] 0% | [1]; [8] 5% | [2]; [7] 4% | [2]; [8] 6% | [3]; [7] 0% | [3]; [8] 9% | [4]; [7] -1% | [4]; [8] 7% | [5]; [7] 5% | [5]; [8] -8% | [6]; [7] 0% | [6]; [8] 7%

COc1c(NC(=O)CC(C)=O)[c]([Hg][O]C(C)=O)c(OC)c(Cl)[c]1[Hg][O]C(C)=O
active: [1]; [8] 95% | [1]; at 50.0 µM 91.8% | [2]; [8] 96% | [2]; at 50.0 µM 93.8% | [3]; [7] 81% | [3]; [8] 97% | [3]; at 50.0 µM 93.5% | [4]; [8] 96% | [4]; at 50.0 µM 88.8% | [5]; [8] 97% | [5]; at 50.0 µM 93.3% | [6]; [8] 95% | [6]; at 50.0 µM 87.8%
inactive: [1]; [7] 29% | [2]; [7] 32% | [4]; [7] 29% | [5]; [7] 62% | [6]; [7] 38%

CCCCCCCCCCCCCC(=O)O
active: [3]; [8] 88% | [6]; [8] 87%
inactive: [1]; [7] -7% | [1]; [8] 18% | [1]; at 50.0 µM 4.15% and 34.9% | [2]; [7] 11% | [2]; [8] 63% | [2]; at 50.0 µM 7.2% and -10.9% | [3]; [7] 11% | [3]; at 50.0 µM 15.4% and 27.3% | [4]; [7] 1% | [4]; [8] 20% | [4]; at 50.0 µM 66.5% and 24.1% | [5]; [7] -7% | [5]; [8] 29% | [5]; at 50.0 µM 57.7% and 11.7% | [6]; [7] 5% | [6]; at 50.0 µM -6.2% and 13.4%

O=c1ccn(C2OC(CO)C(O)C2O)c(=O)[n]1[Hg][c]1ccccc1 (configuration not stated)
active: [1]; [7] 99% | [1]; [8] 99% | [1]; at 50.0 µM 90.8% | [2]; [7] 100% | [2]; [8] 99% | [2]; at 50.0 µM 89.7% | [3]; [7] 100% | [3]; [8] 100% | [3]; at 50.0 µM 85.8% | [4]; [7] 99% | [4]; [8] 99% | [4]; at 50.0 µM 88.3% | [5]; [7] 100% | [5]; [8] 99% | [5]; at 50.0 µM 84.3% | [6]; [7] 98% | [6]; [8] 98% | [6]; at 50.0 µM 91.8%

CC(NCCN(C)C)C1CC2CCCCN2C1 (configuration not stated)
inactive: [1]; [7] -8% | [1]; [8] -30% | [1]; at 50.0 µM 3.55% | [2]; [7] -8% | [2]; [8] -14% | [2]; at 50.0 µM 11.9% | [3]; [7] -13% | [3]; [8] -28% | [3]; at 50.0 µM 15.7% | [4]; [7] -17% | [4]; [8] -26% | [4]; at 50.0 µM 41.1% | [5]; [7] 3% | [5]; [8] 1% | [5]; at 50.0 µM 0.8% | [6]; [7] -3% | [6]; [8] 19% | [6]; at 50.0 µM 33%

C[CH2][Sn]([CH2]C)([S]CCS(=O)(=O)O)[S]CCS(=O)(=O)O (tested in a mixture with another compound)
inactive: [1]; [7] 18% | [1]; [8] 26% | [1]; at 50.0 µM 53.9% | [2]; [7] 17% | [2]; [8] 46% | [2]; at 50.0 µM 45.8% | [3]; [7] -22% | [3]; [8] 54% | [3]; at 50.0 µM 27.3% | [4]; [7] -10% | [4]; [8] 67% | [4]; at 50.0 µM 19% | [5]; [7] -1% | [5]; [8] 66% | [5]; at 50.0 µM 17.6% | [6]; [7] 16% | [6]; [8] 32% | [6]; at 50.0 µM -25.9%

CC(=O)[CH-]C(=O)c1ccccc1.CC(=O)[CH-]C(=O)c1ccccc1.C[C@]12CCC(=O)C=C1CC[C@@H]1C2CC[C@@]2(C)C1CC[C@]2(C)[O-].C[C@]12CCC(=O)C=C1CC[C@@H]1C2CC[C@@]2(C)C1CC[C@]2(C)[O-].Cl.[Ti+4] (some centres not stated)
active: [1]; [8] 76% | [1]; at 50.0 µM 86.8% | [2]; [8] 87% | [2]; at 50.0 µM 85% | [3]; [8] 93% | [3]; at 50.0 µM 84.8% | [4]; [8] 72% | [4]; at 50.0 µM 86.1% | [5]; [8] 94% | [5]; at 50.0 µM 84.5% | [6]; [8] 90% | [6]; at 50.0 µM 81.2%
inactive: [1]; [7] 33% | [2]; [7] 26% | [3]; [7] 37% | [4]; [7] 13% | [5]; [7] 39% | [6]; [7] 37%

CCCCCCCC/C=C\CCCCCCCCN1CC(C(=O)[O][Pb]([CH2]C)([CH2]C)[CH2]C)CC1=O (configuration not stated)
inactive: [1]; [7] 7% | [1]; at 50.0 µM 30.1% | [2]; [7] 5% | [2]; at 50.0 µM 28.8% | [3]; [7] 10% | [3]; at 50.0 µM 65.9% | [4]; [7] 5% | [4]; [8] 66% | [4]; at 50.0 µM 9.45% | [5]; [7] 4% | [5]; at 50.0 µM 23.3% | [6]; [7] 1% | [6]; at 50.0 µM 65.7%
active: [1]; [8] 77% | [2]; [8] 80% | [3]; [8] 79% | [5]; [8] 82% | [6]; [8] 72%

COC(=O)CC1(C(=O)O)CC2(Cl)C(Cl)=C(Cl)C1(Cl)C2(Cl)Cl (configuration not stated)
active: [3]; at 50.0 µM 75% | [4]; at 50.0 µM 83.5%
inactive: [1]; [7] 4% | [1]; [8] 30% | [1]; at 50.0 µM 65.9% | [2]; [7] 10% | [2]; [8] 52% | [2]; at 50.0 µM 47.4% | [3]; [7] 6% | [3]; [8] 49% | [4]; [7] 17% | [4]; [8] 56% | [5]; [7] 1% | [5]; [8] 41% | [5]; at 50.0 µM 36.8% | [6]; [7] 7% | [6]; [8] 57% | [6]; at 50.0 µM 61.4%

C[As](c1ccc(Br)cc1)c1ccc(Br)cc1
inactive: [1]; [7] -4% | [1]; [8] 1% | [1]; at 50.0 µM 3.6% | [2]; [7] -2% | [2]; [8] 20% | [2]; at 50.0 µM 25.8% | [3]; [7] 7% | [3]; [8] 46% | [4]; [7] -5% | [4]; [8] -18% | [4]; at 50.0 µM 52.1% | [5]; [7] 2% | [5]; [8] 44% | [5]; at 50.0 µM -14.2% | [6]; [7] 6% | [6]; [8] 22% | [6]; at 50.0 µM 53%
active: [3]; at 50.0 µM 75.5%

COc1ccc(-c2c(C)c(C(=O)O)nc(-c3ccc4c(O)c(OC)c5c(c4n3)=NC(C)(C)N=5)c2N)c(O)c1OC
inactive: [2]; [7] 20% | [2]; [8] 68% | [2]; at 50.0 µM 33% | [3]; [7] 39% | [3]; [8] 60% | [3]; at 50.0 µM 41.4% | [4]; [7] 16% | [4]; at 50.0 µM 47% | [5]; [7] -1% | [5]; [8] 7% | [5]; at 50.0 µM 19.9% | [6]; [7] 59% | [6]; at 50.0 µM 61.5%
active: [1]; [7] 76% | [1]; [8] 92% | [1]; at 50.0 µM 75.1% | [4]; [8] 76% | [6]; [8] 87%

COc1cc(CC(=O)N2CC2)cc(OC)c1OC
inactive: [1]; [7] -6% | [1]; [8] -1% | [1]; at 50.0 µM 7.85% | [2]; [7] 0% | [2]; [8] 8% | [2]; at 50.0 µM -3.1% | [3]; [7] -6% | [3]; [8] 2% | [3]; at 50.0 µM -13.6% | [4]; [7] -7% | [4]; [8] -3% | [4]; at 50.0 µM 39.4% | [5]; [7] -5% | [5]; [8] -1% | [5]; at 50.0 µM 13.9% | [6]; [7] -2% | [6]; [8] -8% | [6]; at 50.0 µM -13.8%
